Source: PubChem BioAssay
Only a selection was taken, and hits are over-represented in it overall.
STK33 kin inh: inhibitors of human STK33 kinase; Q9BYT3; ADP-Glo luminescence, MBP substrate; inhibition, % at 12.5 µM; hit rate 0.44% among 27,000; in the data active = inhibition above about 20%; inconclusive = no clear call, values can overlap the other calls
Target sequence (Q9BYT3 whole entry, looked up): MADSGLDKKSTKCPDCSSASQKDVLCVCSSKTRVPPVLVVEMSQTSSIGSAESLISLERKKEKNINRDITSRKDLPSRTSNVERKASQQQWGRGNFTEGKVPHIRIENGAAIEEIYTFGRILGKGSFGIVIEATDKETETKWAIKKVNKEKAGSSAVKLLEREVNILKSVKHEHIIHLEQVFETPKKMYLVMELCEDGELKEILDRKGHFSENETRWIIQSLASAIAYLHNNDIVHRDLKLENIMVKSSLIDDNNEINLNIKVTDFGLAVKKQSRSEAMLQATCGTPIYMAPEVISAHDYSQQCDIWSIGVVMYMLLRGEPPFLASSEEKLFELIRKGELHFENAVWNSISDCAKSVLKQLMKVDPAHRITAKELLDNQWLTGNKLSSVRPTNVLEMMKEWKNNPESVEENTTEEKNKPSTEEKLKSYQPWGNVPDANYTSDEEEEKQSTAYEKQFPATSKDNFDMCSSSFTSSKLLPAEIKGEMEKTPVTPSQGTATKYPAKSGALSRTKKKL
PD-1 reversal: activators reversing PD-1 mediated T-cell inhibition | primary human CD4 T cells, PD-L1 beads, CellTiter-Glo 96 h | activation, % (test concentration not listed) | 29,000 tested, under 10 active; call rule not given here
NOMO-1 viab: STK33 inhibitor candidate reducing NOMO-1 cell viability; NOMO-1 AML viability, CellTiter-Glo luminescence, 72 h; inhibition, % (concentration not given with the values); hit rate 7.5% among 37,000; in the data active = inhibition above about 80%; inconclusive = no clear call, values can overlap the other calls
A number is an active result; . = inactive; ? = inconclusive; / = not tested or not shown.

SMILES | STK33 kin inh | PD-1 reversal | NOMO-1 viab
C[C@H]1CN([C@@H](C)CO)C(=O)Cc2cc(NC(=O)Nc3ccc4c(c3)OCO4)ccc2O[C@H]1CN(C)Cc1ccc(-c2ccccc2)cc1 | . | . | 92
C[C@@H]1CN([C@H](C)CO)C(=O)Cc2cc(NC(=O)Cn3cnnn3)ccc2O[C@H]1CN(C)S(=O)(=O)c1cn(C)cn1 | . | . | .
CC(C)NC(=O)N(C)C[C@@H]1Oc2c(NC(=O)Nc3ccc(F)cc3)cccc2C(=O)N([C@@H](C)CO)C[C@@H]1C | / | . | .
O=C(CCN1CCN(CCO)CC1)N1c2ccccc2Sc2ccc(C(F)(F)F)cc21 | . | / | .
COc1ccccc1OCC(=O)Nc1cc(C(=O)Nc2ccccc2C(=O)O)ccc1C | . | . | .
CCOC(=O)CSc1nc(N)c2c3c(sc2n1)COC(C)(C)C3 | . | . | 105
C[C@@H]1CN([C@H](C)CO)C(=O)c2cc(NC(=O)Nc3ccc(C(F)(F)F)cc3)ccc2O[C@@H]1CN(C)Cc1ccc(C(=O)Nc2ccccc2N)cc1 | / | . | 102
C[C@@H]1CN([C@@H](C)CO)C(=O)c2cc(NC(=O)Nc3ccc(C(F)(F)F)cc3)ccc2O[C@H]1CN(C)CC1CCCCC1 | . | . | 118
Cc1noc(C)c1NC(=O)Nc1ccc2c(c1)C(=O)N([C@H](C)CO)C[C@@H](C)[C@H](CN(C)C)O2 | / | . | .
ON=C(Cc1ccccc1)Cc1ccccc1 | . | . | .
C[C@H](CO)N1C[C@H](C)[C@H](CN(C)CC2CC2)Oc2ccc(NS(C)(=O)=O)cc2C1=O | / | . | .
CC12CCC(CC(=O)c3ccccc3)(CC1)CC2 | / | . | .
C[C@H](CO)N1C[C@H](C)[C@H](CN(C)Cc2ccc(Cl)c(Cl)c2)Oc2ccc(NC(=O)Nc3ccc(F)cc3)cc2CC1=O | . | . | .
C[C@@H]1CN([C@@H](C)CO)C(=O)c2cc(NC(=O)Nc3ccc4c(c3)OCO4)ccc2O[C@@H]1CN(C)Cc1ccc(Cl)c(Cl)c1 | . | . | 95
CNC(=O)c1c(N)sc2c1CCCCC2 | / | . | 126
C[C@H](CO)N1C[C@H](C)[C@@H](CN(C)Cc2ccc(-c3ccccc3)cc2)Oc2c(NC(=O)C3CCCCC3)cccc2C1=O | / | / | .
C[C@H]1CN([C@@H](C)CO)C(=O)Cc2cc(NC(=O)CCC(F)(F)F)ccc2O[C@@H]1CN(C)S(=O)(=O)c1ccc(Cl)cc1 | . | / | .
Clc1ccc2c(c1)nc(SCc1nnc(-c3ccccc3)o1)n2C1CCCCC1 | . | . | .
C[C@@H]1CN([C@@H](C)CO)C(=O)Cc2cc(NC(=O)Nc3ccc4c(c3)OCO4)ccc2O[C@@H]1CN(C)Cc1ccc(Cl)c(Cl)c1 | . | . | .
C[C@@H]1CN([C@@H](C)CO)C(=O)CCCn2nncc2CO[C@H]1CN(C)C(=O)Nc1ccc(C(C)(C)C)cc1 | . | / | /
CNC[C@@H]1Oc2c(N)cccc2C(=O)N([C@H](C)CO)C[C@@H]1C | . | . | .
CSc1nc(C)cc(OCC(=O)Nc2ccc(Cl)cc2)n1 | . | . | .
CC1(C)c2ccccc2N(CCC(N)=O)C12C=Cc1c(ccc3ccccc13)O2 (stereo not given) | / | . | 88
O=C(CC(Sc1ccccc1C(=O)O)c1ccc(F)cc1)c1ccc(F)cc1 (stereo not given) | / | . | 117
C[C@H]1CN([C@@H](C)CO)C(=O)c2cccc(NS(C)(=O)=O)c2O[C@@H]1CN(C)Cc1ccc(Oc2ccccc2)cc1 | / | / | .
SMILES | STK33 kin inh | PD-1 reversal | NOMO-1 viab
CCc1nc(SCC(=O)Nc2ccc(C(C)=O)cc2)n[nH]1 | . | . | .
Cc1ccc(S(=O)(=O)Nc2ccc3c(c2)CC(=O)N([C@H](C)CO)C[C@H](C)[C@H](CN(C)S(C)(=O)=O)O3)cc1 | . | . | .
Cn1c(=O)c2c(nc(NCC(O)c3ccccc3)n2Cc2ccc(F)cc2)n(C)c1=O (stereo not given) | . | . | 95
CCOC(=O)CC1Sc2ccccc2N=C1SCC(=O)Nc1cccc(C(F)(F)F)c1 (stereo not given) | / | . | 126.5
C=CCNC(=S)Nn1c(C)nnc1-n1nc(C)cc1C | / | . | .
Cc1ccc(Nc2nnc(-c3ccc(C)c(S(=O)(=O)NCC4CCCO4)c3)c3ccccc23)cc1 (stereo not given) | / | . | 119
C=CCNC(=S)N1N=C2c3ccccc3CCC2C1c1ccccc1Cl (stereo not given) | / | . | 109
COc1ccc(S(=O)(=O)N(C)C[C@H]2Oc3c(NC(=O)c4nc5ccccc5s4)cccc3C(=O)N([C@@H](C)CO)C[C@H]2C)cc1 | / | / | .
C[C@H]1CN([C@@H](C)CO)C(=O)c2cccc(NC(=O)Nc3ccc4c(c3)OCO4)c2O[C@@H]1CN(C)Cc1ccc(C(F)(F)F)cc1 | / | . | 110
C[C@@H]1CN([C@@H](C)CO)C(=O)c2cc(NC(=O)Cc3cn(C)c4ccccc34)ccc2O[C@H]1CN(C)Cc1ccc(Cl)c(Cl)c1 | . | . | 96.6
Cn1nnnc1SCC(=O)Nc1ccc(F)cc1 | . | . | .
Cc1ccc(NC(=O)C(C)NS(=O)(=O)c2ccc(F)cc2)cc1Cl (stereo not given) | . | . | .
O[C@@H]1[C@@H](O)C=C2CCN3Cc4cc5c(cc4[C@H]1C23)OCO5 (stereo not given in full) | . | / | 114
C[C@H](CO)N1C[C@H](C)[C@@H](CN(C)CC2CCCCC2)Oc2ccc(NC(=O)Nc3ccc(F)cc3)cc2C1=O | / | . | .
CC(C)NC(=O)N(C)C[C@H]1Oc2c(NC(=O)Nc3ccc(F)cc3)cccc2C(=O)N([C@H](C)CO)C[C@H]1C | / | . | .
Cc1ccc(S(=O)(=O)N(C)C[C@@H]2Oc3ccc(NC(=O)Nc4ccccc4)cc3C(=O)N([C@H](C)CO)C[C@H]2C)cc1 | . | . | .
COc1ccc(Cl)cc1N1CCN(CCNC(=O)Nc2ccccc2C)CC1 | . | / | .
CC1=C(C(=O)NN)Sc2ccccc2N1 | / | . | .
Cc1cccc(C)c1OCC(=O)Nc1cccc(C(=O)O)c1C | . | . | .
Nc1cc(OC(=O)c2ccccc2)nn1S(=O)(=O)c1ccccc1 | . | . | .
Cc1ccc(S(=O)(=O)Nc2ccc3c(c2)CC(=O)N([C@@H](C)CO)C[C@@H](C)[C@@H](CN(C)Cc2ccc(Oc4ccccc4)cc2)O3)cc1 | . | . | 115
CC(Oc1cccc(NC(=O)c2ccc([N+](=O)[O-])cc2)c1)C(=O)c1cccc(Cl)c1 (stereo not given) | . | / | .
Cc1cc(C)c(C)c(S(=O)(=O)NCCc2c(C)[nH]c3ccccc23)c1C | . | . | .
Cc1noc(C)c1NC(=O)Nc1ccc2c(c1)CC(=O)N([C@@H](C)CO)C[C@@H](C)[C@@H](CN(C)Cc1ccc3c(c1)OCO3)O2 | . | . | .
C[C@H]1CN([C@@H](C)CO)C(=O)c2cccc(NC(=O)C3CCCCC3)c2O[C@H]1CN(C)CC1CCCCC1 | / | . | .
SMILES | STK33 kin inh | PD-1 reversal | NOMO-1 viab
C[C@@H]1CN([C@H](C)CO)C(=O)Cc2cc(NS(=O)(=O)c3ccc(Cl)cc3)ccc2O[C@H]1CN(C)CC1CC1 | . | . | .
C[C@@H]1CN([C@H](C)CO)C(=O)c2cccc(NC(=O)Nc3ccc(F)cc3)c2O[C@H]1CN(C)Cc1ccc2c(c1)OCO2 | / | . | 97
COc1ccc(S(=O)(=O)N(C)C[C@@H]2Oc3c(NC(=O)c4ccc(-c5nccs5)cc4)cccc3C(=O)N([C@H](C)CO)C[C@H]2C)cc1 | / | / | .
O=c1c(O)c(-c2ccc(O)cc2)oc2cc(O)cc(O)c12 | 33 | / | .
C[C@H](CO)N1C[C@H](C)[C@@H](CN(C)Cc2ccccc2)Oc2c(NC(=O)C3CCCCC3)cccc2C1=O | / | . | .
C[C@@H]1CN([C@@H](C)CO)C(=O)c2cccc(NC(=O)Nc3ccc4c(c3)OCO4)c2O[C@H]1CN(C)Cc1ccc(C(F)(F)F)cc1 | / | . | 109
